{"source": "PubChem BioAssay (NCATS)", "note": "Results filed as inconclusive are left out. Active and inactive are the calls of the source. The call rests on the fitted dose curve; in most records, active means well fitted inhibition curve with a large enough effect; inconclusive means small, poorly fitted or top-dose-only effect; inactive means flat fitted curve, though single readings scatter. On the % scale 0 is the no-effect control and ±100 the full control effect."}
{"biological_target": "Calcium and integrin-binding protein 1 (Homo sapiens) (UniProt Q99828)", "sequence (Q99828 whole entry, looked up)": "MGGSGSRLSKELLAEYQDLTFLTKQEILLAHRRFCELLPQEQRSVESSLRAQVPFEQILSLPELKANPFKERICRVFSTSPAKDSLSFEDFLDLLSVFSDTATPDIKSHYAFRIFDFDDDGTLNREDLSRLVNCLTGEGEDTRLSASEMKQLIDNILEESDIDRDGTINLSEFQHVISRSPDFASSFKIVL", "test": "Primary qHTS for Identification of Calcium Integrin Binding Protein 1 (CIB1) Competitor (AID 1508620); further: top concentration of the series differs between compounds", "conditions": "CIB1-GST / FITC-alphaIIb peptide fluorescence polarization; series mostly up to 114 µM; activity change, negative = inhibition: at the top concentration", "how_it_was_run": "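Fluorescence polarization competition: GST-tagged CIB1 (1 uM final) preincubated with compound 15 min at room temperature, then FITC-labelled alphaIIb peptide (100 nM final) added. After 15 min at room temperature, polarization read at Ex 480/Em 540.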"}
{"compound": "Cn1nnnc1Sc1ncnc2scc(Br)c12", "activity change, negative = inhibition": "-1.87% (inactive)"}
{"compound": "Cc1ccnc(NC(=S)Nc2cccc([S+](=O)([O-])Nc3ccccc3F)c2)c1", "activity change, negative = inhibition": "-3.8% (inactive)"}
{"compound": "Cn1cc(C[C@H](C(=O)O)N2C(=O)c3ccc(C(=O)O)cc3C2=O)c2ccccc21", "activity change, negative = inhibition": "-3.89% (inactive)"}
{"compound": "O=C(O)c1ccc(S(=O)(=O)N[C@H](Cc2c[nH]c3ccccc23)C(=O)O)cc1", "activity change, negative = inhibition": "-3.28% (inactive)"}
{"compound": "Cc1cc(NC(=O)c2ccc([S+](=O)([O-])NCc3ccc(Cl)c(Cl)c3)cc2)no1", "activity change, negative = inhibition": "-0.528% (inactive)"}
{"compound": "COCCN1C(=O)c2ccccc2NC1c1ccc(OC)c(COc2c(C)cc(NC(C)=O)cc2C)c1", "note": "(stereo not given)", "activity change, negative = inhibition": "3.02% (inactive)"}
{"compound": "O=S1(=O)N=C(Oc2cccc3ccccc23)c2ccccc21", "activity change, negative = inhibition": "-7.72% (inactive)"}
{"compound": "CCOC(=O)c1ccc(-c2ccc3ncnc(NCc4csc(C)n4)c3c2)o1", "activity change, negative = inhibition": "-15.9% (inactive)"}
{"compound": "COc1ccc(NC(=O)c2[nH]c(C)c(C(C)=O)c2C)cc1S(=O)(=O)Nc1cccc(C#N)c1", "activity change, negative = inhibition": "-5.17% (inactive)"}
{"compound": "O=C(O)c1cccc(-n2cccc2)c1", "activity change, negative = inhibition": "-0.414% (inactive)"}
{"compound": "FC(F)(F)c1ccccc1-c1nc(NCc2ccc(-c3ccc(Cl)c(Cl)c3)cc2)c2ccccc2n1", "activity change, negative = inhibition": "2.96% (inactive)"}
{"compound": "O=C(Nc1ncc(Cc2ccc(C(F)(F)F)cc2)s1)c1ccc(-c2ccccc2)o1", "activity change, negative = inhibition": "2.56% (inactive)"}
{"compound": "Cc1ccc(OCCn2c(CCNC(=O)C3CCN(C(=O)OC(C)(C)C)CC3)nc3ccccc32)cc1", "activity change, negative = inhibition": "-3.51% (inactive)"}
{"compound": "Fc1cc(Nc2nc(-c3ccncc3)nc3ccccc23)ccc1OCC(F)(F)F", "activity change, negative = inhibition": "2.76% (inactive)"}
{"compound": "Cc1ccc(OCCn2c(CCNC(=O)OC(C)(C)C)nc3ccccc32)cc1", "activity change, negative = inhibition": "1.28% (inactive)"}
{"compound": "Cc1ccc(-c2ccc(=O)n(CC(=O)N(C)C3CCCCCC3)n2)cc1", "activity change, negative = inhibition": "-0.875% (inactive)"}
{"compound": "O=c1c2ccccc2nc2sc(Nc3ccc(F)cc3)nn12", "activity change, negative = inhibition": "11.4% (inactive)"}
{"compound": "COc1ccc(C2Nc3cccc(OC)c3C(=O)N2Cc2ccccc2)cc1COc1ccc(NC(C)=O)cc1", "note": "(stereo not given)", "activity change, negative = inhibition": "8.32% (inactive)"}
{"compound": "Cc1cc(C)nc(NC(=S)N2CCN(c3ncccn3)CC2)c1", "activity change, negative = inhibition": "-0.681% (inactive)"}
{"compound": "Cc1cc2c(s1)c1cnn(Cc3ccc(Cl)c(Cl)c3)c(=O)c1n2C", "activity change, negative = inhibition": "5.6% (inactive)"}
{"compound": "N#CN1CCC(NC(=O)c2cccc(F)c2)CC1", "activity change, negative = inhibition": "1.08% (inactive)"}
{"compound": "Cc1cc(C)nc(NC(=S)N2CCN(c3ccc4ncccc4c3[N+](=O)[O-])CC2)c1", "activity change, negative = inhibition": "-13.2% (inactive)"}
{"compound": "N#Cc1ccc(-c2nc(NCc3ccc(-c4ccnc(C(F)(F)F)c4)cc3)c3ccccc3n2)cc1", "activity change, negative = inhibition": "13.5% (inactive)"}
{"compound": "Nc1cccc(CNc2ccc(S(=O)(=O)Nc3nccs3)cc2)c1O", "activity change, negative = inhibition": "-17.1% [at 30.2 µM] (inactive)"}
{"compound": "CCc1ccc(NC(=O)c2cnn3c(C)cc(C)nc23)cc1", "activity change, negative = inhibition": "-4.12% (inactive)"}
{"compound": "Cc1ccc(-c2ccc(=O)n(CC(=O)N(C)CCN(C)C)n2)cc1", "activity change, negative = inhibition": "2.97% (inactive)"}
{"compound": "COc1cc2ncnc(N(C)Cc3cccs3)c2cc1-c1ccc2c(c1)OCO2", "activity change, negative = inhibition": "1.74% (inactive)"}
{"compound": "CC(=O)Nc1sc2c(c1-c1ccc3c(c1)CCO3)CCNC2", "activity change, negative = inhibition": "1.43% (inactive)"}
{"compound": "Fc1cccc(CNc2ncnc3ccc(-c4ccccc4Cl)cc23)c1", "activity change, negative = inhibition": "5.69% (inactive)"}
{"compound": "Cc1ccccc1-c1nc(NCc2ccc(-c3cccnc3)cc2)c2ccccc2n1", "activity change, negative = inhibition": "0.443% (inactive)"}
{"compound": "C=CCSc1nnc(-c2cccc3ccccc23)o1", "activity change, negative = inhibition": "5.96% (inactive)"}
{"compound": "NC(=O)C1CCN(c2nc(-c3ccc4ccccc4c3)cs2)CC1", "activity change, negative = inhibition": "-3.42% (inactive)"}
{"compound": "FC(F)(F)c1ccccc1-c1nc(NCc2ccc(-c3ccccc3)cc2)c2ccccc2n1", "activity change, negative = inhibition": "2.55% (inactive)"}
{"compound": "Cn1ncc(-c2nnc(-c3ccccc3)n2CCCn2ccnc2)c1N", "activity change, negative = inhibition": "-0.693% (inactive)"}
{"compound": "O=C(O)c1ccc2c(c1)C(=O)N([C@]1(C(=O)O)C[C@H]1c1ccccc1)C2=O", "activity change, negative = inhibition": "-2.57% (inactive)"}
{"compound": "Cc1noc(C)c1-c1ccc2ncnc(NCc3ccc(F)c(F)c3)c2c1", "activity change, negative = inhibition": "-2.03% (inactive)"}
{"compound": "Cc1ccc(NS(=O)(=O)c2ccc3c(c2)CC(=O)N3)cc1C", "activity change, negative = inhibition": "-0.567% (inactive)"}
{"compound": "Cn1c2cc(B(O)O)sc2c2cnn(Cc3ccccc3F)c(=O)c21", "activity change, negative = inhibition": "-11.5% (inactive)"}
{"compound": "Cc1ccc(-c2ccc(=O)n(CC(=O)NCCc3ccc(O)cc3)n2)cc1", "activity change, negative = inhibition": "0.617% (inactive)"}
{"compound": "N#Cc1nc(Nc2cc(Cl)cc(Cl)c2)nc(NC2CCCC2)n1", "activity change, negative = inhibition": "4.14% (inactive)"}
